ClpP mod = qHTS Assay for Activators of ClpP; Potency, µM (series often up to 57.5 µM); ATP-dependent Clp protease proteolytic subunit (Bacillus subtilis (strain 168)), P80244; AID 651965, 2013; actives 1.9% (n = 340,000); purified B. subtilis ClpP, FRET peptide cleavage, 20 min; active = well fitted falling curve with a large enough effect; inconclusive = small, poorly fitted or top-dose-only effect; inactive = no such curve, though single readings can be large or run the other way; note: the source files actives as falling curves though it sought activators and does not explain the sign; nearly all actives have a fitted effect of over 65% in size
Target sequence (P80244 whole entry, looked up): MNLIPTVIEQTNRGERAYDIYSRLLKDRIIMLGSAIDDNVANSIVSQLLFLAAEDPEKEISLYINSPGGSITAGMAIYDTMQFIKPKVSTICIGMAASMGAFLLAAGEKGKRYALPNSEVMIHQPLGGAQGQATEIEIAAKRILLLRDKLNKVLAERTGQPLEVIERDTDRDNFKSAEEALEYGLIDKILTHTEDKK
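Buffer: 100 mM Tris/HCl pH8, 100 mM KCl, 0.05% low protease BSA, 2.5% glycerol, 0.01% Tween-20. ClpP 10 microg/mL final; 20 min RT; delta FRET normalized to ADEP and DMSO controls.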
GLP-1R agonist = agonists of human GLP-1 receptor | P43220 | HEK293 GLP-1R CRE-luciferase, luminescence, 4-6 h; cells express a hypersensitive GLP-1R form | Potency, µM (series often up to 45.6 µM), actives largely listed as activators | actives 0.007% (n = 380,000) | AID 624172
GLP1R inv ag = inverse agonists of human GLP-1 receptor; HEK293 GLP-1R CRE-luciferase, luminescence, 24 h; GLP-1R form is constitutively active; Potency, µM (series often up to 38.3 µM), usual class: inhibitors; AID 624417; actives 1.6% (n = 410,000); note: nearly all actives have a fitted effect of over 55% in size
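Assay principle: reduced luminescence from a cAMP-responsive reporter in HEK293 cells co-expressing a constitutively active GLP-1R. Conditions: 24 hr compound incubation, 37 deg C, 5% CO2.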
DRD3 antagonist = antagonists of human D3 dopamine receptor | max response, negative = inhibition, % | P35462 | D3R cells, DiscoveRx beta-arrestin luminescence, antagonist mode; hits give low values | actives 2.5% (n = 360,000); in the data active = max response below about -50%; inconclusive = no clear call, values can overlap the other calls
Target sequence (P35462 whole entry, looked up): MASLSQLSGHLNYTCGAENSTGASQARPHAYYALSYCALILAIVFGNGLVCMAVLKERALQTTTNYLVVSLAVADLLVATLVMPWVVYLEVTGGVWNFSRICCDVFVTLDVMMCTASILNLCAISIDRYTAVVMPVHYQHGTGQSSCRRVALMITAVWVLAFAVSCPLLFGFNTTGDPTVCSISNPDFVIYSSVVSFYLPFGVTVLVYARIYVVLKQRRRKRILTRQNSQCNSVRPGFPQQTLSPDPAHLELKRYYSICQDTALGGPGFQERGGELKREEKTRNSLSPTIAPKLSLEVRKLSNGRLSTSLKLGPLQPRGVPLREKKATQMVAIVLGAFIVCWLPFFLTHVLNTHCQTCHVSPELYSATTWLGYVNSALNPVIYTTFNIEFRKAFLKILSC
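Cells plated overnight at 1500 cells/well, then exposed to library compounds with dopamine controls for 90 minutes at 37 degrees C. DiscoveRx reagent added for 30–60 minutes at room temperature; luminescence read, quantitative HTS format.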
D3 ag = activates the human D3 dopamine receptor. max activation, %. actives 0.58% (n = 410,000). P35462. D3R DiscoveRx beta-arrestin cells, luminescence, 90 min. AID 652048; in the data active = max activation above about 30%
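Cells at 1500/well, incubated overnight, then treated with pinned compounds (dopamine as control) for 90 min at 37 degrees C. DiscoveRx reagent added for 30 - 60 minutes at room temperature; luminescence read.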
GLP1R cytotox = cytotoxicity counter-screen for GLP-1 receptor inverse agonists. HEK293 cAMP-luciferase reporter cells, luminescence, 24 h. Potency, µM (titrated, usually from 38.3 µM), hits mostly inhibitors. actives 0.13% (n = 410,000). AID 624418;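 note: loss of luciferase light is scored as toxicity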
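To flag toxic compounds, the library was rerun on cells for 24 hr at 37 deg C and 5% CO2. Viability-linked luminescence was captured 12 min after adding luciferase detection reagent.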
Large screens that a line does not name were inactive. Only some compounds are listed: those with a hit (about 5.7% of all), similar ones and a draw of the others. Unless noted, calls come from the whole dose curve; as a rule, active = well fitted curve in the direction sought with a large enough effect; inconclusive = small, poorly fitted or top-dose-only effect, or another doubt; inactive = no such curve, though single readings can be large; an effect the other way counts as inactive or inconclusive.

Cc1cccc(-n2[nH]c3c4c(ccc3c2=O)C(=O)c2ccccc2C4=O)c1	DRD3 antagonist -64
COc1cccc(Cn2c(C(C)n3c(C)nc4ccccc43)nc3ccccc32)c1 (stereo not drawn)	none (no result: GLP-1R agonist)
O=C(CCCn1c(=O)c2cccn2c2cccnc21)NCc1ccccc1Br	ClpP mod inconclusive (no result: GLP-1R agonist, DRD3 antagonist)
CCOC(=O)c1c(C)c(C(=O)Nc2ccc3c(c2)OCO3)c(C)n1C	none
CCCc1nc2c(s1)CCc1onc(-c3ccc(Br)cc3)c1-2	D3 ag 43
CSc1ccc(OC2(C)CCN(Cc3ccc(-c4ccccn4)cc3)C2)cc1 (stereo not drawn)	DRD3 antagonist -55
Cc1[nH]n(-c2ccccc2)c(=O)c1C1(C(F)(F)F)C(=O)N(c2ccccc2)C2=C1C(=O)CC(C)(C)C2 (stereo not drawn)	none
COc1ccc(NC(=O)c2cc3c(-c4ccccc4F)nn(C)c3s2)c(OC)c1	ClpP mod inconclusive, D3 ag 41 (no result: GLP-1R agonist, DRD3 antagonist)
O=C(CSc1nnc2n(C3CCCC3)c(=O)c3ccccc3n12)N1CCCCCC1	D3 ag 34.3, GLP1R cytotox inconclusive
COC(=O)c1cc(CSC(=N)N)ccc1OCCC(C)C	GLP1R inv ag 10µM, GLP1R cytotox inconclusive (no result: ClpP mod)
O=c1[nH]c2ccccc2n1CCCN1CCCCC1	DRD3 antagonist -61 (no result: ClpP mod)
CCOc1ccccc1C(=O)Nc1ccc(S(=O)(=O)Nc2ncccn2)cc1	none (no result: GLP-1R agonist, DRD3 antagonist)
O=C(Nc1ccc(F)c(Cl)c1)c1cc(C2CCCCN2C(=O)CCc2ccccc2)on1 (stereo not drawn)	GLP1R inv ag inconclusive
CC[C@H](C)[C@H]1CNC(=S)N1CC1CCN(CC2CCC(C)CC2)CC1 (stereo partly drawn)	DRD3 antagonist -103.8
Cc1ccc(-n2nc(C)c3c(C(F)(F)F)cc(-c4cccnc4)nc32)cc1C	none (no result: GLP-1R agonist, DRD3 antagonist)
COC(=O)[C@]1(Cc2ccccc2)N[C@H](c2ccc(-c3cccc(Cl)c3)c(OC)c2)[C@@H]2C(=O)N(C)C(=O)[C@@H]21	GLP1R inv ag 3.2µM
CCCNC1=C(C)C(=O)CC1	ClpP mod 31.6µM
CCc1cccc(NC(=O)C2Cc3ccccc3N2C(=O)c2ccccc2)c1 (stereo not drawn)	GLP1R inv ag inconclusive (no result: GLP-1R agonist, DRD3 antagonist)
CC1CCN(Cc2c(C#N)c3ccccc3n2C)CC1	GLP1R inv ag inconclusive, DRD3 antagonist -75
COc1ccccc1NC(=S)NNC(=O)c1ccccc1	DRD3 antagonist -72
CCOC(=O)c1cc2cc(OC)ccc2n1C1CCN(CCc2ccccc2)CC1	GLP1R inv ag inconclusive, DRD3 antagonist -109
O=C(CN1CCN(c2cccc(C(F)(F)F)c2)CC1)Nc1cccc(C(F)(F)F)c1	GLP1R inv ag inconclusive, DRD3 antagonist inconclusive
O=C(CSc1nncn2c1cc1occc12)Nc1ccccc1C(F)(F)F	none (no result: GLP-1R agonist, DRD3 antagonist)
O=C(c1ccccc1)c1ccc(OCCCCN2CCCCC2)cc1	GLP1R inv ag inconclusive, DRD3 antagonist -87
Cc1cc([N+](=O)[O-])cc2ncccc12	DRD3 antagonist -75
O=C(CN1C(=O)COc2ccc(Cl)cc21)Nc1cccc(F)c1	GLP1R inv ag inconclusive (no result: GLP-1R agonist, DRD3 antagonist)
CC1CN(CCOCCOc2ccccc2-c2ccccc2)CC(C)O1 (stereo not drawn)	none
COc1ccc([C@H]2C[C@@H](O)[C@H](n3cc(C4CC4)nn3)CN2CC2CCCCC2)cc1	GLP1R inv ag 7.94µM
Cc1ccc(-n2c(=O)c3oc4ccccc4c3n(CC(=O)Nc3ccccc3)c2=O)cc1C	GLP1R inv ag inconclusive (no result: GLP-1R agonist, DRD3 antagonist)
OC(CN1CCN(c2ccccc2)CC1)c1c[nH]c2ccccc12 (stereo not drawn)	GLP1R inv ag inconclusive, DRD3 antagonist -54
O=C(C1CC1)N1CCc2cc(Br)cc(S(=O)(=O)Nc3ccc(F)c(F)c3)c21	GLP1R inv ag 22µM, GLP1R cytotox inconclusive (no result: DRD3 antagonist)
O=C(Nc1cc(S(=O)(=O)N2CCOCC2)ccc1O)c1ccc(S(=O)(=O)N2CCCCC2)cc1	none
CCCCNc1c(-c2ccc(OC)c(SC3CCCCC3)c2)nc2ccc(Cl)cn12	ClpP mod inconclusive
CCS(=O)(=O)c1ccc2oc(Nc3ccc(C(C)C)cc3)nc2c1	ClpP mod 32µM, GLP1R inv ag inconclusive
O=C(NCc1ccc2c(c1)OCO2)C1CCN(Cc2cnn(-c3ccccc3)c2-n2cccc2)CC1	GLP1R inv ag inconclusive, DRD3 antagonist inconclusive
COc1cccc(Nc2ncnc3ccccc23)c1	none
CCOC(=O)C1CCCN(C(=O)CCC(=O)Nc2ccc3nc(N4CCOCC4)cc(C)c3c2)C1 (stereo not drawn)	ClpP mod 8.91µM
COc1ccc(C2/C=C\CN(C(=O)Nc3ccc(C(F)(F)F)cc3)CC(=O)N2Cc2ccc(F)cc2)cc1 (stereo not drawn)	GLP1R inv ag 11µM
CC(=O)Nc1ccc(S(=O)(=O)N[C@H](C(=O)O)C(C)C)cc1	none
COC1=CC(=O)c2nc(Cl)ccc2C1=O	GLP1R inv ag inconclusive, DRD3 antagonist -74.6, GLP1R cytotox inconclusive
COc1ccc(NC(=O)CSc2nc3c(c(=O)[nH]2)CCC3)cc1	none (no result: GLP-1R agonist, DRD3 antagonist)
COc1ccc(CN2COc3ccc4c(-c5ccccc5)cc(=O)oc4c3C2)cc1OC	ClpP mod inconclusive (no result: GLP-1R agonist, DRD3 antagonist)
c1cc(-c2ccsc2)n2cnnc2c1	ClpP mod inconclusive
O=C1NC[C@@H](CCCCN2C[C@H](Cc3ccc(O)cc3)N(CC3CCCCC3)C(=O)C2=O)N(Cc2ccccc2)C1=O	DRD3 antagonist -75
CCOc1ccc(S(=O)(=O)NCc2ccc(Cl)cc2)c2cccnc12	ClpP mod 16µM
CSc1cc(-c2ccccc2)n(C)c(=O)c1C#N	none (no result: ClpP mod)
CC1CCCCN1Cc1c(C#N)c2ccccc2n1C (stereo not drawn)	GLP1R inv ag inconclusive, DRD3 antagonist -66
CCOC(=O)[C@]12CCC=C1N(Cc1ccc(Cl)cc1Cl)C(=O)[C@H](CC(=O)NCc1ccccc1)C2	GLP1R inv ag inconclusive
Cc1cccc(C)c1NC(=O)CCSCCc1ccccn1	none (no result: GLP-1R agonist, DRD3 antagonist)
Cn1c(NCc2cccnc2)nc2cc(-c3ccc(C(=O)N4CCOCC4)cc3)sc2c1=O	DRD3 antagonist -78
COc1cc(NC(=O)c2cc3cccc(OC)c3o2)cc(C(=O)Nc2cccc(C(F)(F)F)c2)c1	ClpP mod 25.1µM, GLP1R inv ag inconclusive, D3 ag 46.4
CCOC(=O)N1CCC(NCCNC(=O)c2cccc(F)c2)CC1	DRD3 antagonist -112.3
OC(CN1CCCCC1)c1ccccc1 (stereo not drawn)	none (no result: GLP-1R agonist, GLP1R inv ag, DRD3 antagonist, D3 ag, GLP1R cytotox)
COc1ccc(CN2CCC(CNS(=O)(=O)c3cccc(C(F)(F)F)c3)CC2)cc1	GLP1R inv ag 11µM, DRD3 antagonist inconclusive (no result: ClpP mod)

Assay outcomes (PubChem BioAssay)
